The sample as a whole holds a higher share of hits than the screen did.
Pf Dd2 inh: Plasmodium falciparum Dd2 growth inhibition. P. falciparum Dd2 growth, SYBR Green, 72 h. Potency, µM (highest dose often 28.9 µM), inactives show top-dose activity, negative = inhibition, usual class: inhibitors. 4.3% of 120,000 active. AID 1347417; active means well fitted inhibition curve with a large enough effect;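 further: plate controls were DMSO vehicle for no effect and reference drug for full effect; nearly all actives have a fitted effect of over 65% in size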
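Infected erythrocytes (Dd2, 0.3% parasitemia, 2.5% hematocrit final) are added to compound in RPMI-1640/Albumax II medium, grown 72 h at 37C in low oxygen, then lysed with saponin/Triton-X containing SYBR Green and read by fluorescence.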
* marks the source's active call; other numbers are inactive results; i = inactive; [ ] = dose if it differs, or a comment. Potency means the concentration at half of the fitted maximal effect.

SMILES | Pf Dd2 inh
CNC(=O)[C@H]1C[C@H](Oc2ccccc2)CN1C(=O)NCc1ccc(F)cc1 | 6%
COc1ccc(N2CCN(CCCNC(=O)Nc3ccccc3)CC2)cc1 | i
c1csc(CN2Cc3[nH]cnc3C[C@H]2c2nc(-c3ccncc3)no2)c1 | i
Cc1c(C)n(Cc2ccc(F)cc2)c2ccc(C(=O)NCc3ccco3)cc12 | 3.5µM*
COCC1CN(C)CC12CCN(C(=O)Cc1cccc(Cl)c1)CC2 (stereo not drawn) | i
CC(C)N1CCC(OCCCNC(=O)C2CCN(c3cnn(C)c(=O)c3)C2)CC1 (stereo not drawn) | 14%
COc1ccc(NC(=O)[C@H]2CCC[C@H]2NC(=O)c2cnc(C)cn2)cc1 | -11%
CCN1CCNC(=O)C1CC(=O)N1CCn2nc(Cc3ccccc3)cc2C1 (stereo not drawn) | 3%
CCOC(=O)c1c(NC(=O)CS(=O)(=O)c2ccc(Cl)cc2)sc2c1CCCC2 | i
O=C(CCS(=O)(=O)c1cc(Br)cc2c1N(C(=O)C1CC1)CC2)N1CCN(c2ccc(F)cc2)CC1 | 7.9µM*
CCOc1ccc2c(c1)NC(c1ccc(OCC)c(OCC)c1)=NC(c1ccc(F)cc1)=N2 | 13µM*
Cc1cccc(NC(=O)CSc2ncc3c(n2)-c2cc(Cl)ccc2N(C)S3(=O)=O)c1C | i
Fc1ccc2c(c1)nc1n2[C@@H](CNC2CCC2)COC1 | -16%[44.1 µM]
Cc1ccc(-c2nc3c(c(SCC(=O)N4CCCCC4)n2)Cc2cc(C)ccc2O3)cc1 | -22%
O=C(C1COc2ccccc2O1)N(Cc1cccnc1)c1nc2c(Cl)cccc2s1 (stereo not drawn) | i
Cc1ccc(C)c(C(=O)N2CCN(C(=O)c3nnn4c3COC(c3ccc(Cl)cc3)C4)CC2)c1 (stereo not drawn) | i
Cc1ncsc1CN1CCCCCNC(=O)[C@@H]2CCC[C@@H]21 | i
COc1ccc(-n2cc(-c3ccc4c(c3)OCO4)n(CC(=O)Nc3cccc(C)c3)c2=O)cc1 | 13µM*
CCCCn1cc(S(=O)(=O)c2cccc(C)c2)c(=O)c2cc(F)c(N3CCOCC3)cc21 | -28%
CCc1ccc(NCc2cccn2-c2nnc(N3CCCCCC3)s2)cc1 | -16%
CC(C)OCCCNC(=O)c1ccc(CSc2nc3cccnc3n2Cc2ccccc2)cc1 | i
COc1ccccc1C(=O)Nc1nc2n(n1)C(c1ccc(F)cc1)C=C(c1ccc(Cl)cc1)N2 (stereo not drawn) | 4.5µM*
Cc1ccc(CNC(=O)c2c(Nc3c(C)cccc3C)sc(C(=O)c3ccccc3)c2N)cc1 | -4%
COc1ccc(CN(C(=O)c2ccco2)c2ccc(CC(=O)NC(C)C)cc2)cc1 | i
COc1ccc(N2CCN(C(=O)CSCc3ccc(C)cc3)CC2)cc1 | -15%
SMILES | Pf Dd2 inh
COc1ccc(S(=O)(=O)c2c(O)c3ccc(C(=O)NCc4ccc(F)cc4)cc3[nH]c2=O)cc1 | -17%
COc1ccc(-c2ccc3c(c2)C(=O)N2C[C@H](O)C[C@H]2C(=O)N3)cc1 | i
CCOC(=O)N1CCN(C(C(=O)O)c2ccc(OC)nc2OC)CC1 (stereo not drawn) | -5%
COCC(=O)NC[C@@H]1C=C(C)[C@H](Cc2nc3ccccc3[nH]2)C[C@H]1C(C)C | i
COCCNC(=O)C[C@@H]1C[C@H]2O[C@H](CN(C)C)[C@@H](O)[C@H]2O1 | i
CCCN1CCC2(CCN(C(=O)Nc3ccc(Cl)cc3)CC2)Oc2ccccc21 | -14%
COc1ccc(CNC(=O)c2cc(Nc3ccc(OC)cc3OC)nc3ccccc23)cc1 | 8%
Cn1cc(CN2CCN3C(=O)N(C4CCOCC4)C[C@H]3C2)cn1 | 13%[44.1 µM]
COc1ccc(Nc2cc(C(=O)NCCCN(C)C3CCCCC3)c3ccccc3n2)c(OC)c1 | 8.9µM*
O=C1c2c(nc(CNCc3cccc(Cl)c3)n2Cc2ccccc2)NCCN1Cc1ccccc1F | i
COc1ccc(CNC(=O)[C@H]2CCC[C@H]2NC(=O)c2cnc(C)cn2)cc1 | 16%
O=C(c1cc2ccc3cccnc3c2[nH]1)N1CCN(c2ccccc2)CC1 | i
C#CCNC(=O)[C@@H]1Cc2cn(Cc3nccn3C)c3cccc(c23)[C@H](CC(C)C)N1 | 10µM*
O=C(OCc1ccccc1)N1CCC2(CC1)C(=NC1CCCC1)NC(=O)N2c1cc(F)cc(F)c1 | i
Cc1ccc(N2CCC3(CCCN3Cc3ccc4nsnc4c3)CC2)nn1 | 13µM*
COCCN1C(=O)c2ccccc2C(C(=O)NCc2ccc(F)cc2)C12CCCCC2 (stereo not drawn) | i
c1ccc2c(c1)CCCN2CCCNc1ncncn1 | -15%
Cc1nn(-c2ccc(F)cc2)c(Oc2ccc(F)cc2F)c1CCC(=O)N1CCCC1 | -8%
CC(=O)N1CCc2nn(CC(=O)Nc3cccc(Br)c3)c(=O)cc2C1 | -19%

Compound activity as filed in PubChem BioAssay.
